IL-1B inflam inh – inhibitors of inflammasome signaling (IL-1 beta secretion). hit rate 4.7% among 360,000. AID 743279. THP-1 LPS/ATP IL-1B secretion, AlphaLISA, 16 h; hits give low values. activity change, % at 57.5 µM; in the data active = activity change below about -50%; inconclusive = mostly about -30% to -49%
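THP-1 cells pretreated 1 hr with compounds (up to 57.5 uM final), then stimulated with LPS (250 ng/mL final) plus ATP (1.25 mM final); secreted IL-1B measured by AlphaLISA after 16 hr, decreased signal indicating inhibition.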
HT1080-NT tox – kills 2HG-producing HT-1080-NT fibrosarcoma cells; HT-1080-NT fibrosarcoma viability, CellTiter-Glo ATP luminescence, 48 h; Potency, µM (titrated, usually from 46.1 µM), for the others: top-dose activity, negative = less viability, usual class: cytotoxic; hit rate 1.6% among 360,000; AID 686970;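 also: NT is the 2HG producing partner of a matched IDH1 knockdown line; potency is read from the fitted curve at half-maximal effect; 0% = DMSO-treated cells and -100% = media-only wells without cells; nearly all actives have a fitted effect of over 55% in size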
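Read-out is CellTiter-Glo luminescence after 10 minutes at room temperature, following 48 hours' compound treatment of HT-1080-NT cells (750 cells/well, RPMI, 5% FBS, 37 degrees C).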
HT1080 IDH1KD tx – HT-1080 IDH1 knockdown cell toxicity (counter line); HT-1080 IDH1 knockdown viability, ATP luminescence, 48 h; Potency, µM (highest dose often 46.1 µM), inactives show at the highest dose activity, negative = toxicity, most hits filed as cytotoxic; hit rate 2% among 360,000; AID 686971;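 also: potency is read from the fitted curve at half-maximal effect; 0% = DMSO wells and -100% = cell-free medium wells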
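IDH1KD HT-1080 cells, 750/well, RPMI + 5% FBS; compound pinned after 2 h settling; 48 h, 37 °C; CellTiter-Glo luminescence; % activity normalised to DMSO and no-cell wells; curves fitted, classed by r2 and efficacy.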
DT40 TDP1 no CPT – qHTS for Inhibitors of human tyrosyl-DNA phosphodiesterase 1 (TDP1): qHTS in cells in absence of CPT; DT40 Tdp1-/- hTDP1 cells, no CPT, ATP luminescence, 48 h; Potency, µM (top dose mostly 46.2 µM), for the others: at the top dose activity change, negative = growth inhibition, hits mostly inhibitors; hit rate 15% among 420,000; also: potency is read from the fitted curve at half-maximal effect; nearly all actives have a fitted effect of over 55% in size
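Camptothecin absent (DMSO only). Human TDP1-complemented DT40 knockout cells, 400 cells/well, 37 °C for minimum 48 hr; ATP measured via CellTiter-Glo, 30 min dark incubation, luminescence.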
DT40 TDP1 CPT – DT40-hTDP1 cell growth loss with CPT. Potency, µM (titrated, usually from 46.2 µM), for inactives: at the highest dose activity change, negative = growth inhibition, actives largely listed as inhibitors. hit rate 12% among 420,000. AID 686979. chicken DT40 Tdp1-/-;hTDP1 cells + 20 nM CPT, ATP luminescence, 48 h; also: potency is read from the fitted curve at half-maximal effect; nearly all actives have a fitted effect of over 55% in size
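Cell growth measured by CellTiter-Glo luminescence after a minimum 48 h, 37 C compound exposure with 20 nM CPT in Tdp1-knockout DT40 cells stably expressing hTDP1, seeded 400/well; qHTS titration format.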
* hit, by the source's call; i = inactive; ? = inconclusive; / = not tested or not shown; [ ] = dose if it differs, or a comment. Hits are enriched below; roughly 19% of the tested compounds scored in any of these assays. Unless noted, calls follow the shape of the dose curve; as a rule, active = well fitted curve in the direction sought with a large enough effect; inconclusive = small, poorly fitted or top-dose-only effect, or another doubt; inactive = no such curve, though single readings can be large; an effect the other way counts as inactive or inconclusive. Unless noted, % is scaled to controls: 0 for no effect and ±100 for the full control effect.

SMILES	IL-1B inflam inh	HT1080-NT tox	HT1080 IDH1KD tx	DT40 TDP1 no CPT	DT40 TDP1 CPT
CCCn1nnnc1NCc1cc(Br)ccc1OC	1.7	10.0%	2.5%	16.9%	-7.9%
CCOC(=O)c1[nH]c(=O)[nH]c1COC(=O)c1cc2ccccc2o1	11.2	1.3%	5.8%	?	-19.4%
COc1ccc(-c2nc(CSCC(=O)NCCc3ccc(C)cc3)c(C)o2)cc1OC	/	/	/	18.4µM*	16.4µM*
O=C(NCc1ccccc1Cl)c1ccc2c(c1)SC1=NS(=O)(=O)CCN12	?	28.3%	0.1%	?	?
CCOC(=O)c1c(NC(=O)C2CCCCC2)sc2c1CCN(C(C)C)C2	-9.1	?	-17.8%	13µM*	14.6µM*
N#C/C(=C(/O)CCl)c1nc2ccccc2[nH]1	-95.2*	?	?	5.17µM*	2.59µM*
Cc1cc2ccccc2n1CCNC(=O)c1ccccc1F	/	/	/	16.4µM*	?
COc1cc(/C=C/c2nc3cc(Cl)ccc3c(=O)n2-c2ccc(C)cc2C)cc(OC)c1OC	/	/	/	?	16.4µM*
O=S(=O)(Nc1nc2ccccc2nc1N1CCc2ccccc2C1)c1ccc(Br)cc1	13.4	-19.7%	?	18.4µM*	?
Cc1nc(SCC(=O)N2CCN(C(=O)c3cccs3)CC2)c2c(C)c(C)sc2n1	-3.6	-5.5%	0.6%	16.4µM*	25.9µM*
Cc1ccc(NC(=O)C(=O)NCC(c2cccnc2)N2CCN(C)CC2)cc1C (stereo not drawn)	/	/	/	-3.7%	-1.9%
COc1ccccc1NC(=O)CCC(=O)c1ccc(-c2ccccc2)cc1	60.8	-9.9%	-7.3%	23.1µM*	?
CCN(CC)C(=O)c1sc(NC(=O)C2c3ccccc3Oc3ccccc32)c(C(=O)OC(C)C)c1C	/	/	/	0.116µM*	?
COc1ccc(NC(=O)[C@@H]2CC=C[C@@H]3CCN(C4CCCCC4)C(=O)[C@@H]32)cc1	1.9	4.7%	7.1%	?	?
COc1ccc(C(C[N+](=O)[O-])C2(c3ccc(OC)c(OC)c3)C(=O)c3ccccc3C2=O)cc1 (stereo not drawn)	-102.4*	?	20.6µM*	4.11µM*	?
COc1ccc(C2NC(=O)NC(C)=C2C(=O)OC2CCC(C)CC2)cc1 (stereo not drawn)	-64.5*	-3.8%	-0.7%	18.4µM*	?
COc1ccc(NC(=O)c2cncc(Br)c2)cc1S(=O)(=O)N1CCCCC1	-11.2	-6.7%	-10.1%	20.6µM*	?
CCSC1=C(C#N)C(c2ccccc2Cl)C(C(=O)c2cccs2)C(O)(C(F)(F)F)N1 (stereo not drawn)	3.2	?	?	?	?
CN1CCN(c2ncc3nc(-c4cn(C)c5ccccc45)c(=O)n(Cc4cccs4)c3n2)CC1	/	/	/	0.366µM*	1.64µM*
Cc1cc(NC(=O)Cn2nnc3sc4c(c3c2=O)CCCC4)no1	-9.8	1.1%	-1.9%	-20.6%	-10.7%
Cc1ccc(-c2nc3c4ccccc4n(CC(=O)N4CCN(c5ccc(F)cc5)CC4)c(=O)n3n2)cc1	/	/	/	-15.9%	-7.0%
CCCc1cc2c(=O)c(-c3ccc4c(c3)OCCO4)coc2cc1OC(=O)c1ccco1	1.1	?	?	?	?
C/C(=N/NC(=O)c1ccccc1)c1ccc(NC(=O)C(F)(F)F)cc1	27.4	14.8%	12.6%	-15.8%	-26.7%
CC(C)n1nc(C(=O)Nc2nnc(SCc3c(Cl)cccc3Cl)s2)c2ccccc2c1=O	40.5	-15.7%	-0.4%	?	10.3µM*
CC(=O)N1CC[n+]2c(-c3ccc(Cl)cc3)csc21	-1.8	-4.6%	-3.9%	23.1µM*	25.9µM*
SMILES	IL-1B inflam inh	HT1080-NT tox	HT1080 IDH1KD tx	DT40 TDP1 no CPT	DT40 TDP1 CPT
COc1cc2c(C(=O)N3CCN(c4cc(Cl)ccc4C)CC3)cn(CC(C)C)c(=O)c2cc1OC	/	/	/	-18.2%	?
COc1ccc(NC(=O)C2=C(C)Nc3nc(CCCO)nn3C2c2ccc(O)cc2)cc1 (stereo not drawn)	/	/	/	14.8%	-14.6%
CCn1c(=O)cc(OCC(=O)NCCC(C)C)c2ccccc21	-16.5	9.7%	9.5%	?	29.1µM*
CC(=O)N(c1ccccc1)c1nnc(-c2cnc(C)cn2)s1	0.0	-10.9%	-17.0%	-27.5%	-11.0%
CC(C)NC(=O)N(C)C[C@H]1Oc2ncc(Br)cc2C(=O)N([C@H](C)CO)C[C@@H]1C	9.1	8.7%	11.4%	-10.1%	-2.5%
Cc1ccc(Cl)cc1N1CCN(S(=O)(=O)c2c(C)[nH]c(C)c2C(=O)N2CCCC2)CC1	-15.2	-5.9%	-18.0%	?	?
Cn1ccnc1SCC(=O)Nc1cccc2ccccc12	5.7	-2.8%	-1.2%	-5.0%	-27.2%
O=C(N/N=C/c1ccc(O)c(Br)c1)c1cc2c(ccc3ccccc32)o1	?	-1.4%	25.6%	-4.1%	?
Cc1ccc(Cn2c(CO)cnc2SCC(=O)Nc2ccc(C)c(Cl)c2)cc1	/	/	/	23.1µM*	18.4µM*
Cn1c(=O)c2c(nc(NCc3ccccc3)n2CC(=O)NCc2ccccc2)n(C)c1=O	9.5	11.2%	9.2%	-28.4%	4.4%
COc1ccccc1C(=O)NCCC(=O)N1CCN(c2cccc(C(F)(F)F)c2)CC1	1.2	-3.0%	1.3%	?	16.4µM*
CC1Sc2ccc(S(=O)(=O)N3CCC(C(=O)NCc4ccco4)CC3)cc2NC1=O (stereo not drawn)	0.0	-1.2%	-8.2%	?	?
O=C(Nc1ccc(C(F)(F)F)cc1)N1CCC(N2CCCCC2)CC1	/	/	/	-19.8%	?
N#CC(=C(O)COC(=O)CCCNC(=O)c1ccc(Cl)cc1)c1nc2ccccc2[nH]1	-97.0*	-1.7%	-0.5%	-18.3%	?
O=C(NCc1ccccn1)c1cccc(S(=O)(=O)N2CCc3ccccc32)c1	8.1	0.0%	-7.1%	?	?
CCc1ccccc1OCCCOc1ccc(OC)cc1	41.0	0.1%	-3.6%	-0.2%	1.1%
O=C(CSc1n[nH]c(=O)[nH]c1=O)N/N=C/c1ccccc1O	11.2	19.2%	14.9%	-3.4%	13µM*
O=C(c1ccc(N2CCC(NCCCn3ncc4ccccc43)CC2)cc1)N1CCOCC1	/	/	/	-13.3%	6.8%[9.04 µM]
COC(=O)CN(C#N)c1nc(NC(C)C)nc(NC(C)C)n1	2.7	-0.4%	-0.5%	-7.7%	-12.6%
CN(c1ccccc1C(=O)N1CCN(Cc2ccc3c(c2)OCO3)CC1)S(C)(=O)=O	0.0	0.8%	2.1%	-8.6%	2.3%
